# From PubChem BioAssay (NCI)
# About 79,000 compounds went through this panel and 15% of them were active in at least one assay; those are over-represented in the sample as a whole. Unmarked numbers belong to inactive results. The source made the active and inactive calls. Rule as the data show it: active = growth inhibition above about 70%; inactive = the rest.
# Assays:
# [1] = NCI Yeast Anticancer Drug Screen. Data for the rad50 strain (AID 155);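 also: 0% = growth of vehicle-only cultures of the same strain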; conditions: S. cerevisiae rad50 strain growth inhibition, active compounds read high
# How it was run: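 Genetically altered yeast (DNA repair pathway); compound treatment; growth inhibition vs vehicle ctrl.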
# [2] = NCI Yeast Anticancer Drug Screen. Data for the mec2-1 strain (AID 157); conditions: S. cerevisiae mec2-1 strain, active compounds read high
# How it was run: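 Mutant yeast (mec2-1) grown with compound; growth inhibition relative to vehicle control reported.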
# [3] = NCI Yeast Anticancer Drug Screen. Data for the sgs1 mgt1 strain (AID 161);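 also: 0% = growth of cultures given vehicle only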; conditions: S. cerevisiae sgs1 mgt1 strain, active compounds read high
# How it was run: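 This yeast growth screen uses a strain with defined DNA-repair lesions; compound-treated growth is compared with vehicle-treated growth.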
# [4] = NCI Yeast Anticancer Drug Screen. Data for the cln2 rad14 strain (AID 165);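 also: 0% = growth equal to vehicle treated cultures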; conditions: S. cerevisiae cln2 rad14 strain, active compounds read high
# How it was run: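 Readout is yeast growth inhibition versus vehicle-treated controls, using a strain with cln2 and rad14 alterations exposed to compound.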
# [5] = NCI Yeast Anticancer Drug Screen. Data for the bub3 strain (AID 167); conditions: S. cerevisiae bub3 mutant strain, active compounds read high
# How it was run: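 Yeast carrying a defined mutation is treated with each compound, and growth is compared with that of vehicle-exposed cells to give inhibition.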
# [6] = NCI Yeast Anticancer Drug Screen. Data for the mlh1 rad18 strain (AID 175); conditions: S. cerevisiae mlh1 rad18 strain growth inhibition, active compounds read high
# How it was run: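 Genetically defined yeast (DNA repair-deficient) exposed to compounds; growth inhibition determined relative to vehicle.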
# [7] = at 5.0 µM (retest, dose inferred, filed as 0.5)
# [8] = at 50.0 µM (retest, dose inferred, filed as 5.0)
SMILES,"growth inhibition [1, 7]","growth inhibition [1, 8]",growth inhibition ([1]; at 50.0 µM),"growth inhibition [2, 7]","growth inhibition [2, 8]",growth inhibition ([2]; at 50.0 µM),"growth inhibition [3, 7]","growth inhibition [3, 8]",growth inhibition ([3]; at 50.0 µM),"growth inhibition [4, 7]","growth inhibition [4, 8]",growth inhibition ([4]; at 50.0 µM),"growth inhibition [5, 7]","growth inhibition [5, 8]",growth inhibition ([5]; at 50.0 µM),"growth inhibition [6, 7]","growth inhibition [6, 8]",growth inhibition ([6]; at 50.0 µM)
c1ccc(C2=NOC3(c4ccccc4)SC4CCCCC4CN23)cc1 (configuration not stated),6%,97% (active),90.3% (active),-22%,98% (active),93.7% (active),10%,97% (active),92.4% (active),15%,98% (active),90.4% (active),25%,97% (active),90.2% (active),8%,98% (active),90.1% (active)
O=S(=O)(Nc1ccc(Cl)cc1)c1ccccc1,-3%,50%,76.5% (active),-14%,32%,46%,1%,80% (active),47.7%,-9%,81% (active),20.9%,-8%,56%,53.9%,-5%,63%,45.5%
Cc1ccc(/[N+]([O-])=C/c2ccccc2)cc1,-2%,-23%,98.2% (active),4%,-17%,99.2% (active),-13%,-2%,95.7% (active),-46%,-25%,52.8%,-12%,13%,99% (active),-27%,-20%,79.2% (active)
CCCCCCCCCC1OCC(O)CO1 (configuration not stated) (tested in a mixture with another compound),7%,66%,99% (active),9%,79% (active),96.1% (active),10%,96% (active),98.7% (active),3%,90% (active),86.4% (active),8%,87% (active),89.3% (active),12%,98% (active),99.5% (active)
Oc1ccc2cc(Br)ccc2c1O,-28%,97% (active),97.2% (active),-11%,97% (active),98.3% (active),10%,98% (active),97.5% (active),-24%,97% (active),97% (active),-5%,98% (active),98% (active),-7%,97% (active),98.2% (active)
C1=C(c2c(-c3ccccc3)[nH]c3ccccc23)Cc2ccccc21,3%,93% (active),12.6%,0%,95% (active),43.7%,0%,54%,62.1%,-12%,93% (active),30.2%,-3%,58%,71.4% (active),3%,93% (active),54.8%
Cc1cc(C(O)(C(F)(F)F)C(F)(F)F)c(I)c(C(O)(C(F)(F)F)C(F)(F)F)c1,100% (active),100% (active),97.3% (active),99% (active),100% (active),99.2% (active),99% (active),100% (active),99.2% (active),98% (active),99% (active),89.8% (active),99% (active),99% (active),98.7% (active),99% (active),99% (active),98.5% (active)
Cc1cc(O)ccc1N=Nc1ccccc1,10%,99% (active),99.7% (active),-1%,99% (active),99.8% (active),-1%,99% (active),99.7% (active),-8%,99% (active),99.4% (active),14%,99% (active),99.5% (active),1%,99% (active),99.7% (active)
CCC[CH2][Sn]([CH2]CCC)([O]C(=O)c1cc(F)ccc1F)[O]C(=O)c1cc(F)ccc1F,42%,42%,84.1% (active),25%,25%,83.6% (active),33%,33%,73.1% (active),13%,13%,70.4% (active),22%,22%,79.2% (active),20%,20%,78.2% (active)
